Structures are written as SMILES. Counter-ions that a name gives are not always drawn. ± gives the standard deviation of the averaged measurements. Over roughly 1,800 compounds, “GFP- (p16Ink4a-) cell count relative to negative-control wells” has its median near 0.99; the lowest 2% begin near 0.5. This excerpt belongs to a sample that is enriched for the lowest values.

For this assay, the system named is mouse p16Ink4a+/- lung fibroblasts (INKBRITE, bleomycin-injured). The assay is described as follows: GFP- (p16Ink4a-) cell count relative to negative-control wells (fold of vehicle); higher = more p16Ink4a- cells surviving. Particulars: 1 µM; 3 days.
Compound `C/C(=C\c1csc(C)n1)[C@@H]1C[C@@H]2O[C@]2(C)CCC[C@H](C)[C@H](O)[C@@H](C)C(=O)C(C)(C)[C@@H](O)CC(=O)O1` [Epothilone B, Patupilone] registered a GFP- of 1.03.
To `CCOc1ccccc1-n1c(C(C)N2CCN(C(=O)COc3ccc(Cl)cc3)CC2)nc2ccccc2c1=O` (stereo not given) [Erastin] belongs 0.31; to `CN1[C@@H]2CC[C@H]1C[C@@H](OC(=O)C(CO)c1ccccc1)C2` (stereo not given in full) [Atropine], 0.843.
Under `C[C@@H]1CC[C@@]2(OC1)O[C@H]1C[C@H]3[C@@H]4CC=C5C[C@@H](O[C@@H]6O[C@H](CO)[C@@H](O[C@@H]7O[C@@H](C)[C@H](O)[C@@H](O)[C@H]7O)[C@H](O)[C@H]6O[C@@H]6O[C@@H](C)[C@H](O)[C@@H](O)[C@H]6O)CC[C@]5(C)[C@H]4CC[C@]3(C)[C@H]1[C@@H]2C` [Dioscin] stands 1.03.
Under `C=C1C[C@@H]2[C@H](CC[C@]3(C)C(=O)CC[C@@H]23)[C@@]2(C)C=CC(=O)C=C12` [Exemestane] stands 1.13.
`CC(=O)Nc1ccc(OC[C@](C)(O)C(=O)Nc2ccc([N+](=O)[O-])c(C(F)(F)F)c2)cc1` [Andarine] came in with a GFP- of 1.
The compound `CCCN1CCO[C@H]2c3cc(O)ccc3OC[C@@H]21` came in with a GFP- of 1.04.
Under `Cc1sc2c(c1C)C(c1ccc(Cl)cc1)=N[C@@H](CC(=O)Nc1ccc(O)cc1)c1nnc(C)n1-2` stands 0.844 ± 0.048.
Under `C1=C2CCCN[C@H]2[C@@H]2C[C@H]1[C@H]1CCCCN1C2` [Aloperine] stands 0.98.
`O=C(O)CNC(=O)c1c(O)c2ccccc2n(Cc2ccccc2)c1=O` had a GFP- of 1.07 ± 0.046.
To `CNCC(=O)c1ccc(O)c(O)c1` [Adrenolone Hydrochloride] belongs 1.05; to `CN1C(=O)CCS(=O)(=O)C1c1ccc(Cl)cc1` (stereo not given) [Chlomezanone, Chlormezanone], 1.03; to `C[C@H]1CCC/C=C/[C@@H]2C[C@H](O)C[C@H]2[C@H](O)/C=C/C(=O)O1` [Brefeldin A], 0.4.
`CCNC(=O)C[C@@H]1N=C(c2ccc(Cl)cc2)c2cc(OC)ccc2-n2c(C)nnc21` gave a GFP- of 1.04 ± 0.19.
Turning to `CCN(CC)C(=O)c1ccc(C2=CC3(CCNCC3)Oc3cccc(O)c32)cc1`, the GFP- was 0.95.
Under `CO[C@H]1CCC(O[C@H]2C[C@H]([C@]3(C)CC[C@]4(C[C@H](O)[C@@H](C)[C@@H]([C@@H](C)/C=C(\C)C(=O)[C@H](C)C[C@H](C)C(=O)O)O4)O3)O[C@]3(O[C@@H]([C@H]4O[C@@](O)(CO)[C@H](C)C[C@@H]4C)C[C@@H]3C)[C@@H]2C)O[C@@H]1C` (stereo not given in full) [Nanchangmycin] stands 0.412; under `CC(C)NCC(O)c1ccccc1Cl` (stereo not given) [Clorprenaline], 1.02.
To `O=[N+]([O-])/C=C/c1ccc2c(c1)OCO2` belongs 1.03; to `COc1ccc(C(=O)N2CCCC2=O)cc1` [Aniracetam], 0.968.
To `CC(C)[C@]12O[C@H]1[C@@H]1O[C@]13[C@]1(O[C@H]1C[C@H]1C4=C(CC[C@@]13C)C(=O)OC4)[C@@H]2O` [Triptolide] belongs 0.366.
As to `C/C(=C\c1csc(C)n1)[C@@H]1C[C@@H]2O[C@@H]2CCC[C@H](C)[C@H](O)[C@@H](C)C(=O)C(C)(C)[C@@H](O)CC(=O)O1` [Epothilone A], the GFP- was determined as 0.423.
`CCOC(=O)c1cncn1C(C)c1ccccc1` (stereo not given) [Etomidate]: the GFP- came out at 1.09.
To `Cc1ccc(-n2nccn2)c(C(=O)N2CCN(c3nc4cc(Cl)ccc4o3)CC[C@H]2C)c1` [Suvorexant] belongs 1.13; to `CC[C@@H]1[C@@H](C)O[C@@](O)([C@@H](C)[C@H](O)[C@H](C)[C@H]2OC(=O)/C=C/C=C/[C@H](C)[C@H]([C@@H](C)[C@@H](O)[C@H](C)[C@@]3(O)C[C@@H](O[C@H]4C[C@H](O)[C@H](O)[C@H](C)O4)[C@H](CC)[C@@H](C)O3)OC(=O)/C=C/C=C/[C@H]2C)C[C@H]1O[C@H]1C[C@H](O)[C@H](O)[C@H](C)O1` [Elaiophylin], 0.414; to `C/C=C(\C)C(=O)N[C@@H](c1ccccc1)[C@@H](O)C(=O)O[C@H]1C[C@@]2(O)[C@@H](OC(=O)c3ccccc3)[C@@H]3[C@]4(OC(C)=O)CO[C@@H]4C[C@H](O)[C@@]3(C)C(=O)[C@H](OC(C)=O)C(=C1C)C2(C)C` [Cephalomannine], 0.683.
Take `Oc1nc2ccc(Cl)cc2c(N[C@@H]2CN3CCC2CC3)c1-c1nc2ccccc2[nH]1`: the GFP- came out at 0.944.
`C[C@H]1CNCCc2ccc(Cl)cc21` [Lorcaserin] gave a GFP- of 1.02.
Under `CCc1c(C(=O)C(N)=O)c2c(OCC(=O)O)cccc2n1Cc1ccccc1` [Varespladib] stands 1.27; under `C[C@@H]1[C@H](O)[C@@H](C)/C=C/C=C/CC/C=C/C=C/C=C/C=C/[C@H](O[C@H]2O[C@@H](C)[C@H](O)[C@@H](N)[C@H]2O)C[C@@H]2O[C@](O)(C[C@@H](O)[C@H](O)CC[C@@H](O)C[C@@H](O)C[C@@H](O)CC(=O)O[C@H]1C)C[C@H](O)[C@H]2C(=O)O` [Nystatin (Fungicidin)], 0.951.
Under `CN(C)[C@@H]1C(=O)C(C(N)=O)=C(O)[C@@]2(O)C(O)=C3C(=O)c4c(O)cccc4[C@@](C)(O)[C@H]3C[C@@H]12` [Tetracycline] stands 1.07.

Source of the values: the supplement of paper PMC11060735.
